Assay outcomes as filed in PubChem BioAssay.
EP2 antag: blocks the human prostaglandin E2 receptor EP2. 0.52% of 260,000 active. P43116. inhibition, % at 25 µM. AID 1422. C6 glioma cells expressing human EP2, cAMP TR-FRET; cells stimulated with saturating PGE2;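 active = percent inhibition above 40 after rounding to a whole number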;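 note: rat C6 glioma host cells with rolipram phosphodiesterase inhibitor present; the protocol text gives 20 µM as final concentration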
EP2 mod: EP2 receptor (human) modulation; induction, % at 25 µM; 0.83% of 260,000 active; AID 940; EP2-expressing cells, cAMP HTRF FRET, PGE2 co-stimulation; P43116;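 active = compounds whose cAMP rise, as percent of the full-agonist control response, exceeds 60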;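 note: rat C6 glioma line stably carrying human EP2 under a CMV promoter; the protocol text gives 20 µM as final concentration; 100% = response of wells given 1 µM PGE2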
Cl transport mod: KCC2 (human) Cl- transport modulation; B-score of Tl+ flux slope (higher = more flux/activation; lower = inhibition) at 10 µM; AID 1456; 2.2% of 190,000 active; KCC2 cells, thallium flux FluoZin-2 fluorescence; Q9H2X9;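 active = thallium flux slope and its plate-corrected score both differing from the plate sample mean at a set confidence after two filtering rounds, in either direction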;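 note: slope of fluorescence scaled to starting intensity during 10 to 20 s after thallium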
S1P3 antag: antagonists of human S1P3 receptor; inhibition, % at 4.98 µM; CHO S1P3 NFAT-BLA reporter, FRET fluorescence, antagonist mode; 0.27% of 170,000 active;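 active = inhibition above the plate cutoff, the mean inhibition of test wells on that plate plus 3 SD, cut at about 28% in these data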;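 note: cells challenged with S1P at its EC80 of 0.8 µM; blue over green emission ratio from cleaved BLA substrate after 4 h stimulation; 0% = S1P-stimulated wells and 100% = unstimulated DMSO-only wells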
Target sequence (Q99500 whole entry, looked up): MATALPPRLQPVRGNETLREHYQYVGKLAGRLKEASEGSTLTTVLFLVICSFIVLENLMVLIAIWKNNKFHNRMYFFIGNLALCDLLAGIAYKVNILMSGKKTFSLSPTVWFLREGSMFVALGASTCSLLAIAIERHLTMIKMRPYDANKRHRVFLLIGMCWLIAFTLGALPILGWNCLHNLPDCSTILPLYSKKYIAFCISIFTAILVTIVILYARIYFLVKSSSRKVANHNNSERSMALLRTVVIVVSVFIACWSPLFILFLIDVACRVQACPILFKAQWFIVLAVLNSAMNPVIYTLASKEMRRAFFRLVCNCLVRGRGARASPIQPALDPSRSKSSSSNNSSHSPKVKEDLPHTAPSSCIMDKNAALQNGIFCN
KCC2 sec1: confirmation of human KCC2 transport modulators | 15% of 3,700 active | AID 1713 | normalised thallium flux (F/F0 slope) at 10 µM | HEK293-KCC2, thallium flux, FluoZin2 fluorescence; hits give high values | shares compounds with Cl transport mod;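 active = thallium flux slope above the same plate's solvent-only control mean plus 3 SD; inconclusive = the two replicate wells disagree; inactive = no significant difference from solvent-only control wells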
KCC2 bumet counter: thallium flux despite bumetanide block in KCC2 cells, secondary assay 3. shares compounds with Cl transport mod. HEK293-KCC2 + bumetanide/ouabain, thallium flux FluoZin2; hits give high values. normalized thallium flux at 10 µM. 49% of 3,700 active. AID 1714;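 active = thallium entry rate above the same plate's blocked-transporter control wells by more than 3 SD; inconclusive = the two repeat wells disagree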;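 note: raw slope of fluorescence over initial fluorescence between 10 and 20 s after thallium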
KCC2 sec2: KCC2 (human) modulation, second secondary assay. shares compounds with Cl transport mod. normalized thallium flux at 10 µM. HEK293-KCC2, thallium flux FluoZin2 fluorescence; actives lie on both sides; F/F0 rise rate, 10–20 s post-thallium. 23% of 3,700 active;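 active = thallium flux slope more than 3 SD above or below the plate's solvent-only control mean, mostly below; inconclusive = the two repeat wells disagreed; inactive = no significant shift from solvent-only controls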;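 note: raw slope with 0.1% DMSO as baseline and bumetanide as block control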
HEK293 Tl flux: parental HEK flux effect, counter-screen; shares compounds with Cl transport mod; HEK293 parental cells, thallium flux FluoZin2, ouabain; baseline-ratio fluorescence slope, 10–20 s after thallium; 46% of 3,700 active; thallium flux rate (normalised fluorescence) at 10 µM;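 active = thallium flux rate significantly above the same plate's solvent-only control wells, beyond their mean plus 3 SD; inconclusive = the two replicate wells gave conflicting results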
KCC2 retest ouab: confirmation of human KCC2 modulators with ouabain; AID 1717; HEK293-KCC2, thallium flux FluoZin2 fluorescence; bidirectional: low = inhibitor, high = activator; raw Tl+ flux slope (below DMSO = inhibition, above = activation) at 10 µM; shares compounds with Cl transport mod; 48% of 3,700 active;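 active = thallium flux slope beyond 3 SD from same-plate DMSO control mean in most replicates, usually higher, sometimes lower; inconclusive = repeat tests gave conflicting results; inactive = no significant difference from controls in most replicates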;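 note: slope of initial-normalized fluorescence between seconds 10 and 20 after thallium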
HEK counter2: counter-screen for KCC2 modulators: effect in parental HEK293 cells; thallium flux FluoZin-2 fluorescence slope; 33% of 3,700 active; shares compounds with Cl transport mod; AID 1718; thallium flux slope at 10 µM;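 active = thallium flux slope above the same plate's solvent-control mean plus 3 SD in both duplicate wells; inconclusive = duplicate wells that disagreed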;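 note: run without ouabain in cells lacking the KCC2 cotransporter; slope of fluorescence scaled to its starting value between 10 and 20 s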
The depositor's hits bear a star; ? = inconclusive; . = no result shown. In the library only some 3.1% were active in any assay of this set; here they are far more common.

SMILES	EP2 antag	EP2 mod	Cl transport mod	S1P3 antag	KCC2 sec1	KCC2 bumet counter	KCC2 sec2	HEK293 Tl flux	KCC2 retest ouab	HEK counter2
O=C(/C=C/c1ccco1)N1CCC(Cc2ccccc2)CC1	2	-55	-4.9*	-33	0.007	0.005	0.021*	0.0074	0.014*	0.0099
Cn1ncc(Br)c1C(=O)Nc1ccc(F)cc1F	10	-9	.	.	.	.	.	.	.	.
NC(=O)C(c1ccc(Sc2ccccc2)nn1)c1ccc(Cl)cc1Cl (configuration not stated)	1	-4	4*	.	0.008	0.0046	0.033	0.0071	0.018	0.012
O=C(NC(=S)NCc1ccncc1)c1ccccc1	14	-11	0.089	-5	.	.	.	.	.	.
Clc1ccc(-c2csc3ncnc(Cl)c23)cc1	6	8	0.31	12	.	.	.	.	.	.
CCc1n[nH]c(=S)n1/N=C/c1cc(Br)c(O)c(OC)c1	14	17	0.9	10	.	.	.	.	.	.
CC(=O)C(Sc1ncnc2sc3c(c12)CCCC3)C(C)=O	7	8	6.4*	12	0.015*	0.1*	0.029	0.018*	?	0.013*
CC(C)Cn1c(-c2ccc(Br)o2)n[nH]c1=S	4	4	12*	1	0.018*	0.04*	0.034	0.019*	0.032*	0.012*
O=C(NCc1ccco1)Nc1ccc(F)cc1	10	-28	.	.	.	.	.	.	.	.
O=C(NCc1ccc(-c2nc3ccccc3s2)cc1)c1ccc(Br)o1	3	-14	-0.2	-3	.	.	.	.	.	.
CCOc1ccc(OCc2ccc(C(=O)Nc3cccnc3)o2)cc1	22	-35	0.31	.	.	.	.	.	.	.
COc1ccc(CN[C@@H]2CCC(=O)N[C@H]2c2cc(F)cc(F)c2)cc1OC	8	-15	.	.	.	.	.	.	.	.
O=C(O)/C(=C\c1ccc(Br)cc1)c1ccc(S(=O)(=O)N2CCCCC2)s1	5	16	-6.9*	-8	0.0076	0.0068	0.033	0.0041	0.012*	0.011
CC1CCN(c2ccc(C(=O)N3CCn4c(nnc4C4CC4)C3)cc2)CC1	11	-31	.	.	.	.	.	.	.	.
Cc1nonc1C1CCCN1C(=O)c1cc(COc2ccc(F)cc2Cl)on1 (configuration not stated)	6	-44	.	2	0.016	0.004	0.024*	?	0.013	0.0099
COc1ccc(/C(O)=C/Sc2nnc(Cc3ccccc3)o2)cc1	.	-5	-4.9*	.	0.0063	0.0053	0.025*	0.0065	0.013*	?
CC(C)c1ccc2[nH]c(O)c(N=NC(=O)c3cccc(S(=O)(=O)Nc4ccccc4Cl)c3)c2c1	6	0	0.14	-13	.	.	.	.	.	.
CCOP(=O)(c1ccccc1)c1nc(-c2ccc(F)cc2)oc1N1CCCCC1 (configuration not stated)	12	9	-2.9*	.	0.01	0.005	0.034	?	?	0.01
